YjeE inh – YjeE (TsaE) inhibition, E. coli. P0AF67. purified YjeE enzyme, qHTS inhibition assay. Potency, µM. hit rate 0.05% among 71,000
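Fluorescence polarization of a BODIPY Texas Red–ADP probe (2 uM) bound to purified YjeE (10 uM) was read after 15 min room-temperature incubation with compounds. Loss of polarization marks inhibitors; ADP serves as titrated control.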
BRCT inh green – blocks human BRCA1 BRCT binding to phosphopeptide, green readout; AID 875; Potency, µM (doses to about 76.9 µM), inactives show at the top dose activity change, negative = inhibition, hits mostly inhibitors; hit rate 0.05% among 75,000; BRCA1 BRCT-phosphopeptide binding, green fluorescence polarization;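 note: potency is the fitted concentration of half-maximal effect; plate controls were peptide without protein for full effect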
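Fluorescence polarization: His-tagged BRCT (~35 kDa BRCA1 C-terminus, 250 nM) bound to 100 nM fluorescein-labeled phosphorylated 10-aa BACH1 peptide, pH 7.3 phosphate buffer with DTT and Tween 20. Compounds incubated 12 min at room temperature; inhibition read as lowered polarization.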
15-hLO inh – inhibitors of human 15-lipoxygenase (ALOX15) | hit rate 1.4% among 74,000 | AID 887 | purified 15hLO-1, xylenol orange hydroperoxide absorbance | Potency, µM (doses to about 57.1 µM), for the others: at the highest dose activity change, negative = inhibition, hits mostly inhibitors | P16050; note: potency is the fitted concentration of half-maximal effect; % is set by controls: 0 for no effect and ±100 for the full control effect; nearly all actives have a fitted effect of over 55% in size
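Purified human 15hLO-1 (40 nM final) in 25 mM Hepes pH 7.5, 0.01% Triton X-100 was preincubated with compound 15 min at room temperature, then reacted 6 min with 50 uM arachidonic acid; hydroperoxide detected by Fe-XO, 573/405 nm absorbance ratio.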
BRCT inh red – disrupts BRCA1 BRCT binding to phosphoprotein, red fluorophore readout; BRCT-phosphopeptide binding, red fluorescence polarization; Potency, µM (highest dose often 76.9 µM), for the others: at the highest dose activity change, negative = inhibition, usual class: inhibitors; P38398; hit rate 0.03% among 75,000; note: % is set by controls: 0 for no effect and ±100 for the full control effect
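Rhodamine-labelled pBACH1 10-mer (100 nM) bound to BRCT domain (100 nM) at pH 7.3; compounds incubated 12 min room temperature, polarization read. Free peptide defines full inhibition; unlabelled decapeptide titrated as control.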
DNA Pol III inh – inhibitors of bacterial DNA polymerase III holoenzyme; hit rate 0.25% among 71,000; Potency, µM (doses to about 57.1 µM), inactives show top-dose activity change, negative = inhibition; reconstituted DNA polymerase III holoenzyme replication, biochemical; AID 603; note: potency is the fitted concentration of half-maximal effect; % is set by controls: 0 for no effect and ±100 for the full control effect
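Reconstituted *E. coli* holoenzyme (0.35 nM Pol III, 1 nM beta, 154 nM SSB, 2 nM primase) was preincubated with compound for 15 min at RT. Synthesis on 1.4 nM ssM13Gori ran 35 min, then was stopped with PicoGreen/EDTA and read as dsDNA fluorescence.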
Tau filament bind – binds recombinant human tau filaments; recombinant tau filaments, thioflavin S fluorescence, 15 h; filaments grown with octadecylsulfate alongside compound; hit rate 2% among 71,000; Potency, µM (doses to about 57.1 µM), inactives show at the highest dose activity change, negative = inhibition; AID 596; P10636;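 note: potency is the fitted concentration of half-maximal effect; % is set by controls: 0 for no effect and ±100 for the full control effect; actives lower thioflavin S fluorescence by blocking filaments or displacing dye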
Target sequence (P10636 whole entry, looked up): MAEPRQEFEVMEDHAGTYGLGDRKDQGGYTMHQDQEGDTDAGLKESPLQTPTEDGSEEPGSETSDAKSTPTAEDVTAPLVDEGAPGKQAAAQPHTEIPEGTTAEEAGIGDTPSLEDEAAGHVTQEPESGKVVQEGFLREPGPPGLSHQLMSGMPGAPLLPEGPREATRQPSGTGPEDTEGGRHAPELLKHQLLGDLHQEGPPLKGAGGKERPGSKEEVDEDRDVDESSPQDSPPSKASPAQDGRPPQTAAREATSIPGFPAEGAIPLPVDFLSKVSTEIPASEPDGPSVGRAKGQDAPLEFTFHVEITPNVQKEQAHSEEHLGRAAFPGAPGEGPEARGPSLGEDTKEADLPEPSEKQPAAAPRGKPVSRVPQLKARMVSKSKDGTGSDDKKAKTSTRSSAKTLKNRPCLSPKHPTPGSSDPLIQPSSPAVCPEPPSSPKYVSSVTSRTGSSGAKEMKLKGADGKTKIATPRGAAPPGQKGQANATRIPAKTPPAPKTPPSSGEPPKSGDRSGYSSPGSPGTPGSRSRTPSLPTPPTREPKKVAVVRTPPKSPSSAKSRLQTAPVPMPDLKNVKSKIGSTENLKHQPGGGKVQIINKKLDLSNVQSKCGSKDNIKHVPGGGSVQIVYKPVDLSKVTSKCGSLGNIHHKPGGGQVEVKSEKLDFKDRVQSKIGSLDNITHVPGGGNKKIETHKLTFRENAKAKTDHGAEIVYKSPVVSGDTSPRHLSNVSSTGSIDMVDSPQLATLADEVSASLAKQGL
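Read-out: ThS fluorescence, 450 nm excitation/510 nm emission; lower signal marks blocked filament formation or displaced dye. Tau at 1 uM with 30 uM ODS, 10 uM ThS, 5 mM DTT, 100 mM NaCl, 10 mM HEPES pH 7.4; 15 h, 37 C.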
* marks the source's active call; other numbers are inactive results; [ ] = dose if it differs, or a comment. Hits are enriched below; roughly 3.3% of the tested compounds scored in any of these assays. Calls come from the whole dose curve; as a rule, active = well fitted curve in the direction sought with a large enough effect; inconclusive = small, poorly fitted or top-dose-only effect, or another doubt; inactive = no such curve, though single readings can be large; an effect the other way counts as inactive or inconclusive.

`Nc1nc(-c2cccs2)c(NC(=O)c2ccccc2)s1` gave YjeE inh inactive, BRCT inh green 0%, 15-hLO inh 20µM*, BRCT inh red 0%, DNA Pol III inh -3% and Tau filament bind -30%.
CN(C)c1ccc(-c2ccc3ncnc(N(C)C)c3c2)cc1 was read as YjeE inh inactive, BRCT inh green 0%, 15-hLO inh -1%, BRCT inh red -1%, DNA Pol III inh 1% and Tau filament bind 5µM*.
For c1ccc(Nc2nc(-c3ccc4c(c3)OCO4)nc3ccccc23)cc1 the results were YjeE inh inactive, BRCT inh green 0%, 15-hLO inh inconclusive, BRCT inh red 0%, DNA Pol III inh -4% and Tau filament bind 25µM*.
Screening O=C(Cn1ncn2c(cc3ccccc32)c1=O)NCc1ccco1 returned YjeE inh inactive, BRCT inh green 5%, 15-hLO inh inconclusive, BRCT inh red -2%, DNA Pol III inh -7% and Tau filament bind 21%.
CC(C)CCC[C@@H](C)[C@@H]1CC[C@@H]2[C@H]3CC[C@H]4C[C@@H](N)CC[C@@]4(C)[C@@H]3CC[C@]21C was read as YjeE inh inactive, BRCT inh green -1%[15.4 µM], 15-hLO inh 7%[11.4 µM], BRCT inh red 0%[15.4 µM], DNA Pol III inh 4%[11.4 µM] and Tau filament bind -2%[11.4 µM].
CCCCCCSC1=C(C#N)C(c2ccc(C)o2)CC(=O)N1 (stereo unspecified) was read as YjeE inh inactive, BRCT inh green -1%, 15-hLO inh 25µM*, BRCT inh red 0%, DNA Pol III inh -2% and Tau filament bind 12%.
Screening CC(C)c1ccc2c(c1)CC[C@@H]1[C@@](C)(CN)CCC[C@@]21C returned YjeE inh inactive, DNA Pol III inh 1% and Tau filament bind 32µM*.
O=C1CC(c2ccc(O)cc2)Oc2cc(O)cc(O)c21 (stereo unspecified) was read as BRCT inh green 1%, 15-hLO inh -6%[25.6 µM] and BRCT inh red 11%.
`CN(C)c1ncc2nc(-c3cccs3)c(=O)n(-c3ccccc3)c2n1` gave YjeE inh inactive, BRCT inh green 2%, 15-hLO inh -5%, BRCT inh red 0%, DNA Pol III inh -1% and Tau filament bind inactive.
For COc1ccc2c(c1)c(=O)oc1cc(OCC(=O)NC3CC3)ccc12 the results were YjeE inh inactive, BRCT inh green -2%, 15-hLO inh -2%, BRCT inh red -1%, DNA Pol III inh 16µM* and Tau filament bind 2%.
CN(C)c1ccc2nc3c(C(=O)O)cc(=O)c(O)c-3oc2c1 was read as YjeE inh inactive, BRCT inh green -2%[15.4 µM], 15-hLO inh -18%[11.4 µM], BRCT inh red -2%[15.4 µM], DNA Pol III inh 3.2µM* and Tau filament bind 3%[11.4 µM].
For CC(=O)N1CCC2(CCCN(C(c3ccccc3)c3ccccc3)C2)CC1 the results were YjeE inh inactive, BRCT inh green -1%, 15-hLO inh 7%, BRCT inh red 0%, DNA Pol III inh -6% and Tau filament bind 21%.
Screening Cc1cccc(NC(=O)c2cc(-c3ccco3)nc3ccccc23)n1 returned YjeE inh inactive, BRCT inh green 2%, 15-hLO inh inconclusive, BRCT inh red -2%, DNA Pol III inh -6% and Tau filament bind 63%.
COc1cccc(Nc2ncc3ncc(=O)n(C[C@H]4CCCO4)c3n2)c1 was read as YjeE inh inactive, BRCT inh green -3%, 15-hLO inh -6%, BRCT inh red 1%, DNA Pol III inh -13% and Tau filament bind -2%.
Screening CCOC(=O)C1=C(C)NC2=C(C(=O)c3ccccc32)C1c1cccnc1 (stereo unspecified) returned YjeE inh inactive, BRCT inh green -2%, 15-hLO inh 1%, BRCT inh red 0%, DNA Pol III inh 6% and Tau filament bind 3.2µM*.
Screening COc1cc(C2Oc3cc(C4Oc5cc(O)cc(O)c5C(=O)C4O)ccc3OC2CO)ccc1O (stereo unspecified) returned BRCT inh green -3%[3.08 µM], 15-hLO inh inconclusive and BRCT inh red 2%.
Cc1c(C)n(C)c2ccc(C(=O)NCc3cccs3)cc12 was read as YjeE inh inconclusive, BRCT inh green 7%, 15-hLO inh 10µM*, BRCT inh red 10%, DNA Pol III inh 0% and Tau filament bind 23%.
`CCOC(=O)CS(=O)(=O)c1nc(-c2ccccc2)cc(C(F)(F)F)n1` gave YjeE inh inactive, BRCT inh green 1%, 15-hLO inh -20%, BRCT inh red 1%, DNA Pol III inh -1% and Tau filament bind 20µM*.
For O=C(Nc1ccc(Cl)cc1C(=O)O)c1ccc2c(c1)C(=O)N(Cc1ccco1)C2=O the results were YjeE inh inactive, BRCT inh green -4%, 15-hLO inh inconclusive, BRCT inh red -1%, DNA Pol III inh 32µM* and Tau filament bind inconclusive.
Screening O=c1c(O)c(-c2ccc(O)c(O)c2)oc2ccccc12 returned YjeE inh inactive, BRCT inh green -1%, 15-hLO inh 2µM*, BRCT inh red 2%, DNA Pol III inh inconclusive and Tau filament bind inconclusive.
`CC(NC(=O)c1ccccc1)(C(=O)O)C(=O)O` gave YjeE inh inactive, BRCT inh green 0%[15.4 µM], 15-hLO inh 10%[11.4 µM], BRCT inh red 1%[15.4 µM], DNA Pol III inh 2%[11.4 µM] and Tau filament bind 8%[11.4 µM].
`O=C(COc1ncnc2ccc(Br)cc12)Nc1ccc(N2CCOCC2)cc1` gave YjeE inh inactive, BRCT inh green -2%, 15-hLO inh -10%, BRCT inh red 0%, DNA Pol III inh -8% and Tau filament bind -16%.
Screening COc1ccc(-n2c(Cc3cccn3C)nnc2SCC(=O)N2CCCc3ccccc32)cc1 returned YjeE inh inactive, BRCT inh green 4%, 15-hLO inh 13µM*, BRCT inh red 0%, DNA Pol III inh -1% and Tau filament bind 4%.
For CN(C)S(=O)(=O)c1nc(Cl)c2[nH]cnc2n1 the results were YjeE inh inactive, BRCT inh green 0%[15.4 µM], 15-hLO inh -2%[11.4 µM], BRCT inh red 2%[15.4 µM], DNA Pol III inh -8%[11.4 µM] and Tau filament bind -3%[11.4 µM].
Screening COc1cccc(Cn2c(=O)c(-c3cccc(C#N)c3)nc3cnc(N4CCN(C)CC4)nc32)c1 returned YjeE inh inactive, BRCT inh green -1%, 15-hLO inh -7%, BRCT inh red 1%, DNA Pol III inh -2% and Tau filament bind 3.2µM*.
Cc1cccn2c(=O)c3cc(C(=O)NC4CCCC4)c(=N)n(C4CCCC4)c3nc12 was read as YjeE inh inactive, BRCT inh green -1%, 15-hLO inh -24%, BRCT inh red -3%, DNA Pol III inh -10% and Tau filament bind 0.4µM*.

Assay outcomes: PubChem, National Center for Advancing Translational Sciences (NCATS)
